This is a sample that favours compounds with a hit; in the whole collection about 2.8% have one here.
GLP-1R agonist: agonists of human GLP-1 receptor; P43220; HEK293 GLP-1R CRE-luciferase, luminescence, 4-6 h; cells express a hypersensitive GLP-1R form; Potency, µM (titrated, usually from 45.6 µM), most hits filed as activators; actives 0.007% (n = 380,000); AID 624172
Target sequence (P43220 whole entry, looked up): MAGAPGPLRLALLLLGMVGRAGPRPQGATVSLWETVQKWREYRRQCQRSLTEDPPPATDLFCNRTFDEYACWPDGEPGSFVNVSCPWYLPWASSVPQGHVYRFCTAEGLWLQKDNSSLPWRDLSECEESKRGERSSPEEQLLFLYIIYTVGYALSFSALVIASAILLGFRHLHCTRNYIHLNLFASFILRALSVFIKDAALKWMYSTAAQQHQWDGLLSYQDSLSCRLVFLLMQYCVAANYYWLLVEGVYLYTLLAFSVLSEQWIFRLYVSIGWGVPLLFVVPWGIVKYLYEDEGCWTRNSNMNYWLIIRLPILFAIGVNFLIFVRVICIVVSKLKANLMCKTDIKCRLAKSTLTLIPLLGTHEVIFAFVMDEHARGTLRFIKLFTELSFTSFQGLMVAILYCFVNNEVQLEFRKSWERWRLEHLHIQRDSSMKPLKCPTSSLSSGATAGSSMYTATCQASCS
Mito fusion yeast: inhibitors of mitochondrial division or activators of mitochondrial fusion | S. cerevisiae fusion-defective mutant growth rescue, CellTiterGlo 48 h | Potency, µM (titrated, usually from 46.1 µM), hits mostly activators | actives 0.23% (n = 320,000); also: nearly all actives have a fitted effect of over 45% in size
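Luminescent cell viability in 1536-well qHTS format served as the measure of rescued growth in ts fusion-mutant S. cerevisiae cultured on non-fermentable YPEG for 48 hours at 37C.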
BRCA1 expr act: BRCA1 expression activation | MCF7-BRCA1-FFLuc reporter, luminescence, 48 h; response scale: scaled: vehicle 0%, 10 µM genistein 100% | Potency, µM (titrated, usually from 46.1 µM), hits mostly activators | actives 1.1% (n = 380,000) | AID 624202; also: nearly all actives have a fitted effect of over 80% in size
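Activators of BRCA1 expression were detected as increased firefly luciferase luminescence in engineered MCF7 cells after 48 h compound incubation. Signals were scaled to genistein 10 microM as full activation.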
GLP1R cytotox: cytotoxicity counter-screen for GLP-1 receptor inverse agonists; HEK293 cAMP-luciferase reporter cells, luminescence, 24 h; Potency, µM (highest dose often 38.3 µM), usual class: inhibitors; actives 0.13% (n = 410,000);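 also: loss of luciferase light is scored as toxicity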
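Step one: seed cells (200 cells/uL, DMEM with 10% Nu serum, 1% pen-strep). Step two: 12-hour incubation at 37 deg C. Step three: pin 23 nL compound, incubate 24 hr. Step four: add luciferase reagent, read luminescence 12 min later.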
GLP1R inv ag: inverse agonists of human GLP-1 receptor; P43220; HEK293 GLP-1R CRE-luciferase, luminescence, 24 h; GLP-1R form is constitutively active; Potency, µM (doses to about 38.3 µM), usual class: inhibitors; actives 1.6% (n = 410,000); AID 624417; also: nearly all actives have a fitted effect of over 55% in size
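Using stably transfected HEK293 (constitutively active GLP-1R, cAMP-luciferase reporter), compounds were incubated 24 hr and luciferase measured by luminescence.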
Of the large screens only hits and unclear results are named; the others gave an inactive call. Calls follow the shape of the dose curve; as a rule, active = well fitted curve in the direction sought with a large enough effect; inconclusive = small, poorly fitted or top-dose-only effect, or another doubt; inactive = no such curve, though single readings can be large; an effect the other way counts as inactive or inconclusive.

Cc1ccc(C)c(Cn2nc(C)n3c(cc4cc(C)ccc43)c2=O)c1	none (no result: GLP-1R agonist, Mito fusion yeast)
COc1ccc(N2CCN(C(=O)Nc3cccc(C(F)(F)F)c3)CC2)cc1	GLP1R inv ag 10µM
COc1ccc(-c2oc(NC(=O)CSc3nncn3C)c(C#N)c2-c2ccc(OC)cc2)cc1	GLP1R inv ag 1.6µM
O=C(N/N=C/c1cccs1)c1[nH]ncc1Br	BRCA1 expr act 3.2µM
Cc1c(C(=O)NCCCN2CCCCC2)oc2ccc3c(c12)C(O)CC1(CCCCC1)O3 (centres undefined)	GLP1R inv ag inconclusive
Cc1ccc(S(=O)(=O)NCC(Nc2cccc(Cl)c2)c2ccccc2)cc1 (centres undefined)	GLP1R inv ag 11µM (no result: Mito fusion yeast)
CCCOC(=O)c1ccc(Oc2c(-c3ccc(OCC)cc3O)n[nH]c2C)cc1	Mito fusion yeast inconclusive, GLP1R cytotox inconclusive, GLP1R inv ag inconclusive
COc1ccc(CCNC(=O)CCCCC(=O)NCCc2ccc(OC)c(OC)c2)cc1OC	none (no result: Mito fusion yeast)
O=C(NCCC1=CCCCC1)c1cc(COc2c(F)cccc2F)on1	GLP1R inv ag inconclusive
CC(=O)c1sc(NC(=O)c2ccccc2F)nc1-c1ccccc1	BRCA1 expr act 2µM
CN(C)/C=N/C(=S)Nc1ccc(Cl)cc1Cl	BRCA1 expr act 5µM
Cc1cccc(OCCCC(=O)O)c1C	none
CCN1C(=O)/C(=C/C=C2\C=CN(CC)c3ccccc32)SC1=S	BRCA1 expr act 6.3µM
CCc1ccc(-c2nc(CN3CCC(C(=O)NCCN(CC)c4ccccc4)CC3)c(C)o2)cc1	GLP1R inv ag inconclusive
COc1ccc(NC(=O)Cn2c(=O)n(CCCCCC(=O)NCc3ccc4c(c3)OCO4)c(=O)c3sccc32)cc1Cl	none (no result: GLP-1R agonist, Mito fusion yeast, BRCA1 expr act)
COc1ccc(CCNC(=S)NC(=O)c2ccc(Br)cc2)cc1OC	GLP1R inv ag inconclusive
C=CCn1c(=O)c(C(=O)NCCN(CC)CC)c(O)c2ccccc21	GLP1R inv ag inconclusive
Cc1ccc(Nc2c3c(nc4ccccc24)CCC3)cc1F	GLP1R cytotox inconclusive, GLP1R inv ag inconclusive (no result: Mito fusion yeast)
CCN1CCSc2ccc(C(=O)NCc3cccc(Br)c3)cc21	GLP1R inv ag 10µM
COc1cccc(C(=O)Nc2cc([N+](=O)[O-])ccc2N2CCN(C)CC2)c1	none
CCOC(=O)c1nn(-c2ccc3ccccc3c2)cc1O	BRCA1 expr act 2.8µM, GLP1R inv ag inconclusive
CCOC(=O)[C@]12CCC=C1N(CCC1=CCCCC1)C(=O)[C@H](CC(=O)NCCc1ccccc1OC)C2	none (no result: Mito fusion yeast)
S=C(Nc1ccccc1Cl)NC1CCN(Cc2ccccc2)CC1	GLP1R inv ag inconclusive
O=C(NC(c1ccccc1)c1ccccc1)c1ccc(Br)o1	GLP1R inv ag inconclusive
Cn1nnnc1SCc1cccc(CSc2nnnn2C)n1	none
Cc1[nH]nc(SCC(=O)N2CCCCCC2)c1[N+](=O)[O-]	BRCA1 expr act 7.9µM
C=CCc1c(C)nc2c(-c3ccccc3)cnn2c1N1CCOCC1	BRCA1 expr act 2.2µM
CCOc1ccc(-n2c(=O)c3c(C)c(C)sc3n(CC(=O)Nc3ccc(CC)cc3)c2=O)cc1	none (no result: GLP-1R agonist, Mito fusion yeast, BRCA1 expr act)
O=C(Cc1cccs1)N/N=C/C(Br)=C/c1ccccc1	BRCA1 expr act 5µM
COc1ccccc1/C=C/C=C(\C#N)C(=O)NC(C)c1ccccc1 (centres undefined)	GLP1R cytotox inconclusive, GLP1R inv ag 11µM
O=C(NNC1=C(C(=O)C(F)(F)F)CCC1)c1ccccc1O	GLP1R inv ag 2.8µM
Cc1ccc(NS(=O)(=O)c2cc(NC(=O)C(C)Oc3ccccc3)ccc2C)c(C)c1 (centres undefined)	Mito fusion yeast inconclusive, GLP1R inv ag 10µM
COC(=O)Cc1ccc(NC(=O)c2ccc(C(C)(C)C)cc2)cc1	GLP1R cytotox inconclusive, GLP1R inv ag 4.5µM
COc1ccc(CCC(=O)N2c3ccccc3N=C(c3ccc(C(F)(F)F)cc3)C2C(=O)NC(C)C)cc1 (centres undefined)	none (no result: GLP-1R agonist, Mito fusion yeast, BRCA1 expr act)
CC(C)(C)c1ccc(NC(=O)C2CCCN(c3cnccn3)C2)cc1 (centres undefined)	Mito fusion yeast 12.6µM, GLP1R inv ag inconclusive
COc1ccc(CNC(=O)c2cnn3c(C(F)F)cc(C)nc23)cc1	GLP-1R agonist inconclusive
O=c1cc(N2CCCCC2)c2ccccc2o1	none
COc1ccccc1N1CCN(C(=O)COc2cccc(C)c2C)CC1	GLP1R inv ag 7.08µM
O=C(c1cc(C2CC2)nn1-c1ccccc1)N1CCN(Cc2ccc(Cl)cc2)CC1	Mito fusion yeast 20µM, GLP1R inv ag inconclusive
O=C(O)CC1NC(=S)N(Cc2ccccc2)C1=O (centres undefined)	GLP1R cytotox inconclusive, GLP1R inv ag 7.9µM (no result: Mito fusion yeast)
O=C(CN1C(=O)COc2ccc(S(=O)(=O)N3CCCCCC3)cc21)NCc1ccc(Cl)cc1	GLP1R inv ag inconclusive (no result: GLP-1R agonist, Mito fusion yeast, BRCA1 expr act)
CCN(CC)S(=O)(=O)c1ccc(C(=O)NC2CC(=O)N(c3ccc(OC)c(OC)c3)C2)cc1 (centres undefined)	none (no result: Mito fusion yeast)
O=C(COC(=O)c1cc2ccccc2oc1=O)Nc1cccc(S(=O)(=O)N2CCCCCC2)c1	none
CCc1ccc(N(C(=O)c2ccoc2C)C(C(=O)NC2CCCC2)c2ccc(OC)cc2)cc1 (centres undefined)	GLP1R cytotox inconclusive, GLP1R inv ag 10µM
CCOc1ccccc1CNC(=O)CCc1cn(C)c2ccccc12	GLP1R inv ag 7.08µM
O=C(NCc1ccc(F)cc1)C1CCN(S(=O)(=O)c2ccc3c(c2)OCCCO3)CC1	none
Cc1cccc(CCNS(=O)(=O)c2cnc[nH]2)c1	none
CC(C)(C)CC(=O)O/N=C(\N)c1ccccn1	BRCA1 expr act 5µM, GLP1R inv ag inconclusive
CCCCCCCn1c(=O)c(C(=O)OC)c(N)c2ccccc21	GLP1R inv ag 11µM
Clc1ccc(OCc2cc(-c3ccccc3)no2)cc1Cl	BRCA1 expr act 14µM, GLP1R inv ag inconclusive
CCOc1ccc(NC(=O)CSc2ncc(S(=O)(=O)c3ccc(F)c(C)c3)c(=O)[nH]2)cc1	none (no result: Mito fusion yeast)
Cc1cc2ncc(-c3ccccc3)nc2cc1C	BRCA1 expr act inconclusive
CCCCn1c(N)c(N(CC)C(=O)Cc2ccc(S(=O)(=O)N3CCOCC3)s2)c(=O)[nH]c1=O	none
C[C@@H]1CN([C@H](C)CO)S(=O)(=O)c2ccc(-c3cccc(C(=O)N(C)C)c3)cc2O[C@H]1CN(C)C(=O)Nc1ccc(F)cc1	none (no result: Mito fusion yeast)
O=C(NCc1ccccn1)c1cccc(S(=O)(=O)Nc2ccccc2Cl)c1	none
CCO[C@H]1OC(C(=O)NCc2nc3ccccc3[nH]2)=C[C@@H](C2CCCCC2)[C@@H]1CCCO	GLP1R inv ag 10µM
O=C(N/N=C/c1cc(Br)cc(Cl)c1O)c1ccc2c(c1)OCO2	GLP1R cytotox inconclusive, GLP1R inv ag 2.5µM (no result: Mito fusion yeast)
O=C(c1ccc2ccccc2c1)C1CCCN(C(=O)c2noc3c2CCCC3)C1 (centres undefined)	Mito fusion yeast 10µM, GLP1R inv ag inconclusive
CCOC(=O)c1c(-c2ccccc2)oc2ccc(OCC)cc12	GLP1R inv ag 10µM
O=C(NC1CCCC1)c1ccc(CS(=O)(=O)Cc2ccccc2Cl)o1	none
Cc1ccnc2c1ccc1ccccc12	none
O=C(NC1CCS(=O)(=O)C1)c1cccs1 (centres undefined)	none
COc1cc2ccccc2cc1C(=O)NC1CCC(C)CC1 (centres undefined)	GLP-1R agonist inconclusive, GLP1R inv ag 10µM (no result: Mito fusion yeast)
